Results published in PubChem BioAssay (NCATS).
Results filed as inconclusive are left out. Activity calls are given as the source filed them. Calls follow the shape of the dose curve; as a rule, active = well fitted inhibition curve with a large enough effect; inconclusive = small, poorly fitted or top-dose-only effect; inactive = flat fitted curve, though single readings scatter.

Tests used:
Test in all cases: qHTS profiling for inhibitors of Plasmodium falciparum proliferation (AID 504749); also: nearly all actives have a fitted effect of over 60% in size
Conditions in all cases: P. falciparum in erythrocytes, SYBR Green DNA, 72 h; series mostly up to 28.7 µM
[1] = test system: CP325
Method in brief: (§1)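 Readout was DNA-dye fluorescence from lysed cultures, ex 485/em 535 nm. Parasitized red cells had grown 72 h with compound; data scaled between 0.29 uM artemisinin and DMSO wells and corrected using vehicle-only plates.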

[2] = test system: CP329
Method in brief: as §1

[3] = test system: DIV14
Method in brief: as §1

[4] = test system: DIV17
Method in brief: as §1

[5] = test system: Dd2
Method in brief: as §1

[6] = test system: FAB9
Method in brief: as §1

[7] = test system: ICS
Method in brief: as §1

[8] = test system: JCK
Method in brief: as §1

[9] = test system: CP335
Method in brief: as §1

[10] = test system: DIV30
Method in brief: as §1

[11] = test system: GB4
Method in brief: as §1

[12] = test system: PC26
Method in brief: as §1

[13] = test system: DFO2036
Method in brief: as §1

[14] = test system: ECU
Method in brief: as §1

[15] = test system: HB3
Method in brief: as §1

[16] = test system: N140
Method in brief: as §1

[17] = test system: P93_24
Method in brief: as §1

[18] = test system: P94_40
Method in brief: as §1

[19] = test system: PAD
Method in brief: as §1

[20] = test system: PC15
Method in brief: as §1

Measured: Potency
Potency is read from the fitted curve at half-maximal effect.

CN[C@@H]1C[C@@H](c2ccc(Cl)c(Cl)c2)c2ccccc21
active: [3] 5.36 µM | [4] 7.57 µM | [5] 10 µM | [7] 10 µM
inactive: [1] | [2] | [6] | [8]

COC(=O)c1cncn1C(C)c1ccccc1 (stereo unspecified)
inactive: [1] | [2] | [9] | [3] | [4] | [10] | [11] | [12]

c1ccc(C2(c3ccccc3)CC2C2=NCCN2)cc1 (stereo unspecified)
active: [20] 5.62 µM
inactive: [1] | [2] | [9] | [13] | [10] | [5] | [14] | [6] | [15] | [8] | [16] | [17] | [18] | [19] | [12]

CCCCCCCCCCCCCCCC[N+](C)(C)C
active: [1] 12 µM | [2] 10.7 µM | [9] 8.49 µM | [3] 6.75 µM | [4] 8.49 µM | [14] 8.91 µM | [11] 4.78 µM | [7] 7.08 µM

COC(=O)[C@@H](N)CCCN=C(N)N[N+](=O)[O-]
inactive: [1] | [2] | [9] | [13] | [3] | [4] | [10] | [5] | [14] | [6] | [11] | [15] | [7] | [8] | [16] | [17] | [18] | [19] | [20] | [12]

C1CCC(NC2CCCCC2)CC1
inactive: [1] | [2] | [9] | [13] | [3] | [4] | [10] | [5] | [14] | [6] | [11] | [15] | [7] | [8] | [16] | [17] | [18] | [19] | [20] | [12]

Cc1ccc(Cl)c(O)c1
inactive: [1] | [2] | [9] | [13] | [3] | [4] | [10] | [5] | [14] | [6] | [11] | [15] | [7] | [8] | [16] | [17] | [18] | [19] | [20] | [12]

C=CCN1CC[C@]23CCCCC2[C@H]1Cc1ccc(O)cc13 (stereo partly specified)
active: [5] 11.2 µM
inactive: [1] | [2] | [9] | [13] | [3] | [4] | [10] | [14] | [6] | [15] | [7] | [8] | [16] | [17] | [18] | [19] | [12]

CC(=O)OCC1=C(C(=O)O)N2C(=O)[C@@H](N)[C@@H]2SC1
inactive: [1] | [2] | [9] | [3] | [4] | [10] | [5] | [14] | [6] | [11] | [15] | [7] | [8] | [20] | [12]

O=C(O)C(Cl)Cl
inactive: [1] | [2] | [9] | [13] | [3] | [4] | [10] | [5] | [14] | [6] | [11] | [15] | [7] | [8] | [16] | [17] | [18] | [19] | [20] | [12]

CC(C)NC(C)Cc1ccc(I)cc1 (stereo unspecified)
inactive: [1] | [2] | [13] | [14] | [6] | [15] | [7] | [8] | [16] | [17] | [18] | [19] | [20]

CN(C)[C@@H]1C(=O)C(C(N)=O)=C(O)[C@@]2(O)C(=O)C3=C(O)c4c(O)cccc4[C@@](C)(O)[C@H]3[C@H](O)[C@@H]12
active: [5] 3.55 µM
inactive: [1] | [2] | [3] | [4] | [14] | [6] | [8] | [20] | [12]

O=C(O)COc1ccccc1
inactive: [1] | [2] | [9] | [13] | [3] | [4] | [10] | [5] | [14] | [6] | [11] | [15] | [7] | [8] | [16] | [17] | [18] | [19] | [20] | [12]

CCCN1CCC[C@H](c2cccc(O)c2)C1
inactive: [1] | [2] | [9] | [13] | [3] | [10] | [14] | [6] | [15] | [8] | [16] | [17] | [18] | [19] | [20] | [12]

CC(=O)[O][Hg][c]1ccccc1
active: [1] 6.01 µM | [9] 5.36 µM | [13] 3.98 µM | [3] 4.78 µM | [4] 4.26 µM | [5] 0.126 µM | [14] 10 µM | [6] 3.98 µM | [11] 4.26 µM | [15] 6.31 µM | [7] 3.55 µM | [8] 3.98 µM | [16] 3.55 µM | [17] 5.01 µM | [18] 3.55 µM | [19] 6.31 µM | [20] 3.55 µM | [12] 6.75 µM

NC(=O)CN1CC(O)CC1=O (stereo unspecified)
inactive: [1] | [2] | [9] | [13] | [3] | [4] | [10] | [5] | [14] | [6] | [11] | [15] | [7] | [8] | [16] | [17] | [18] | [19] | [20] | [12]

Cc1cc(O)ccc1Cl
inactive: [1] | [2] | [9] | [13] | [3] | [4] | [10] | [5] | [14] | [6] | [11] | [15] | [7] | [8] | [16] | [17] | [19] | [20] | [12]

C[C@]12CCC(=O)C(O)=C1CC[C@@H]1[C@H]3CCC(=O)[C@@]3(C)CC[C@@H]12
inactive: [1] | [2] | [9] | [10] | [5] | [14] | [6] | [11] | [15] | [7] | [8] | [19] | [20] | [12]

CN1C2CCC1CC(OC(=O)c1cc(Cl)cc(Cl)c1)C2 (stereo unspecified)
inactive: [1] | [2] | [9] | [13] | [10] | [5] | [6] | [11] | [15] | [8] | [16] | [17] | [18] | [19] | [20] | [12]

CC[N+]1(CCOC(=O)C(O)(c2ccccc2)c2ccccc2)CCCCC1
inactive: [1] | [2] | [9] | [13] | [3] | [4] | [10] | [5] | [14] | [6] | [11] | [15] | [7] | [8] | [16] | [18] | [19] | [20] | [12]

CCCCCCCCCC(CC)c1ccc(S(=O)(=O)O)cc1 (stereo unspecified)
inactive: [1] | [2] | [9] | [13] | [3] | [4] | [10] | [5] | [14] | [6] | [11] | [15] | [7] | [8] | [16] | [17] | [18] | [19] | [20] | [12]

O=[N+]([O-])c1ccc([As](=O)(O)O)cc1
active: [1] 9.53 µM | [2] 12 µM | [9] 4.78 µM | [13] 5.01 µM | [3] 10.7 µM | [4] 12 µM | [10] 8.49 µM | [5] 3.98 µM | [14] 3.55 µM | [11] 8.49 µM | [15] 12.6 µM | [7] 8.91 µM | [16] 4.47 µM | [17] 5.01 µM | [18] 7.08 µM | [19] 7.94 µM | [12] 13.5 µM

C#CC1(O)CCC2C3CCC4=CC(=O)CCC4(C)C3CCC21C (stereo unspecified)
inactive: [1] | [2] | [9] | [13] | [3] | [4] | [10] | [5] | [14] | [6] | [11] | [15] | [7] | [8] | [16] | [17] | [18] | [19] | [20] | [12]

NC1=NC(=O)N2CC12 (stereo unspecified)
active: [7] 11.2 µM
inactive: [1] | [2] | [3] | [10] | [6] | [8] | [16] | [20]

COC(C)(C)CCCC(C)C/C=C/C(C)=C/C(=O)OC(C)C (stereo unspecified)
active: [17] 8.91 µM
inactive: [13] | [6]

CCCCc1ccc(C(=O)O)nc1
inactive: [1] | [2] | [9] | [13] | [4] | [10] | [5] | [14] | [6] | [11] | [15] | [7] | [8] | [16] | [17] | [18] | [19] | [20] | [12]
